Source: PubChem BioAssay
Values joined by “and” are separate entries in the source; they are usually repeats but may differ in a detail not shown here. Identical values can stand only once. Active and inactive are the calls of the source.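 The calls were made as follows, unless noted: active = compounds killing one labelled cell type while sparing the other, by normalised counts and ratio limits, not self-fluorescent; inactive = the rest.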

experiment: modulation of C. elegans fzo-1 (AID 1259413; call rule not given here;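 also: fzo-1 mutant C. elegans worms in liquid wells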); conditions: C. elegans fzo-1 modulator screen, mean read-out; stronger effect = higher value

Structure (SMILES)	mean signal
O=C(NCC1CCCCN1)c1cc(OCC(F)(F)F)ccc1OCC(F)(F)F (centres undefined)	257 (inactive)
O=C(O)COCCN1CCN(C(c2ccccc2)c2ccc(Cl)cc2)CC1 (centres undefined)	254 (inactive)
Clc1ccccc1CN1CCc2sccc2C1	271 (inactive)
C[N+]1(C)CCC(OC(=O)C(O)(c2ccccc2)C2CCCC2)C1 (centres undefined)	254 (inactive)
CN1[C@@H]2CC(OC(=O)[C@H](CO)c3ccccc3)C[C@H]1[C@@H]1O[C@@H]12 (some centres undefined)	252 (inactive)
CC(C)(C(=O)O)c1ccc(C(O)CCCN2CCC(C(O)(c3ccccc3)c3ccccc3)CC2)cc1 (centres undefined)	241 (inactive)
CC(C)n1c(/C=C/[C@@H](O)C[C@@H](O)CC(=O)O)c(-c2ccc(F)cc2)c2ccccc21	243 (inactive)

experiment: differential killing of epithelial or mesenchymal cells, primary screen, imaging, PC-3E GFP, TEM4-18 mCherry, co-culture (AID 1345086); conditions: imaging cell counts, at 1 µM, actives lie on both sides, counts scaled to control wells, 1 = unselective;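 also: cells exposed to compound for 72 h before imaging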;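 as to red/green cell ratio (normalised): normalised mesenchymal count divided by normalised epithelial count so high means epithelial killing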

Structure (SMILES)	red/green cell ratio (normalised)
CC(C)(C)c1ccc(C(O)CCCN2CCC(C(O)(c3ccccc3)c3ccccc3)CC2)cc1 (centres undefined)	0.94 (inactive)
O=C(O)COCCN1CCN(C(c2ccccc2)c2ccc(Cl)cc2)CC1 (centres undefined)	0.83 (inactive)
Cc1ccc(/C(=C\CN2CCCC2)c2ccccn2)cc1	1.28 (inactive)
Clc1ccccc1CN1CCc2sccc2C1	0.9 (inactive)
C[N+]1(C)CCC(OC(=O)C(O)(c2ccccc2)C2CCCC2)C1 (centres undefined)	0.8 (inactive)
CC(C)(C(=O)O)c1ccc(C(O)CCCN2CCC(C(O)(c3ccccc3)c3ccccc3)CC2)cc1 (centres undefined)	1.14 (inactive)
CC(C)n1c(/C=C/[C@@H](O)C[C@@H](O)CC(=O)O)c(-c2ccc(F)cc2)c2ccccc21	0.7 (inactive)
CN(C)C(=N)N=C(N)N	0.72 (inactive)
O=C(O)c1cn(C2CC2)c2cc(N3CCNCC3)c(F)cc2c1=O	1.14 (inactive) and 1.04 (inactive)
O=S(=O)(c1cccc2cnccc12)N1CCCNCC1	1.1 (inactive)
NCCCC(O)(P(=O)(O)O)P(=O)(O)O	1.07 (inactive)

same assay, conditions: imaging cell counts, measured here: epithelial PC-3E GFP cell survival, at 1 µM

Structure (SMILES)	normalised cell number
CC(C)(C)c1ccc(C(O)CCCN2CCC(C(O)(c3ccccc3)c3ccccc3)CC2)cc1 (centres undefined)	1.26
O=C(O)COCCN1CCN(C(c2ccccc2)c2ccc(Cl)cc2)CC1 (centres undefined)	1.06
Cc1ccc(/C(=C\CN2CCCC2)c2ccccn2)cc1	0.94
Clc1ccccc1CN1CCc2sccc2C1	1.03
C[N+]1(C)CCC(OC(=O)C(O)(c2ccccc2)C2CCCC2)C1 (centres undefined)	1.28
CC(C)(C(=O)O)c1ccc(C(O)CCCN2CCC(C(O)(c3ccccc3)c3ccccc3)CC2)cc1 (centres undefined)	0.92
CC(C)n1c(/C=C/[C@@H](O)C[C@@H](O)CC(=O)O)c(-c2ccc(F)cc2)c2ccccc21	0.75
CN(C)C(=N)N=C(N)N	1.31
O=C(O)c1cn(C2CC2)c2cc(N3CCNCC3)c(F)cc2c1=O	1.04 and 1.24
O=S(=O)(c1cccc2cnccc12)N1CCCNCC1	0.86
NCCCC(O)(P(=O)(O)O)P(=O)(O)O	1
